From PubChem BioAssay (NCI)
Several values for one entry are separate records, joined by “and”; a condition that tells them apart may be missing. Identical values can stand only once. The panel holds about 83,000 compounds, 20% with a hit somewhere; the sample as a whole holds those more often.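 Values shown are percent growth following 48 h exposure of cells in 96-well plates to a single concentration of compound; below 10 was considered active.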 A number with no mark means an inactive call. Activity calls are given as the source filed them.

tested on: HL-60(TB) leukemia; experiment: NCI-60 one-dose screen, 48 h (100 = growth as untreated, 0 = no growth, -100 = all killed); conditions: 10 µM unless noted

| Structure (SMILES) | growth |
| --- | --- |
| CC(=O)Oc1ccc(C(c2ccc(OC(C)=O)cc2)c2ccccn2)cc1 | 102% |
| N#CC1=C(N)n2nc(-c3ccncc3)nc2NC1c1cccc2ccccc12 (stereo not drawn) | 89.8% |
| O=C(N/N=C/c1ccc2c(c1)OCO2)c1ccncc1 | 115% and 225% |
| COc1nc2c(cc1S(=O)(=O)c1ccccc1)CCc1c-2cnn1-c1ccccc1Cl | 39.9% |
| COC(=O)[C@H]1CCCN1C(=O)C1CCCN1C(=O)[C@@H](Cc1ccccc1)NC(=S)Nc1cc(C(F)(F)F)cc(C(F)(F)F)c1 (stereo partly drawn) | 112% and 58.9% |
| CN1CCCC1c1cccnc1 (stereo not drawn) | 105% |
| COc1ccc(C(=O)Nc2ncc(Cc3cccc(Cl)c3)s2)cc1OC | 11.1% |
| C=CCN=c1sc2c(n1NC(=O)c1cc3ccc1CCc1ccc(cc1)CC3)C(=O)c1ccccc1C2=O | -20.1% (active) |
| COc1cc(/C=C/C(=O)C(C(=O)/C=C/c2ccc(OC(=O)CCNC34CC5CC(CC(C5)C3)C4)c(OC)c2)C(=O)CCNC23CC4CC(CC(C4)C2)C3)ccc1OC(=O)CCNC12CC3CC(CC(C3)C1)C2 (stereo not drawn) | -30.3% (active) |
| CC(=O)/C(=C\c1c(-c2ccccc2)[nH]c2ccccc12)S(C)(=O)=O | -55.2% (active) |
| O=Nc1c(O)ccc2ccccc12.O=Nc1c(O)ccc2ccccc12.O=Nc1c([O-])ccc2ccccc12.[Fe+3] | 105% |
| Cc1ccc2c(c1)Sc1c(ccc3ccccc13)N2 | 44.9% |
| COCCNCC(O)Cn1c2ccc(Cl)cc2c2cc(Cl)ccc21 (stereo not drawn) | -42.6% (active) |
